Experimental data reported in article PMC4336329 (PLoS ONE, 2015).
Screen size: about 310,000 compounds; about 14,000 (4.5%) showed an effect of 50% or more. Effects have a minus sign here. The list comes from a sample in which strong results are over-represented; it also holds similar structures and randomly drawn compounds.

What follows are compounds tested against human ether-à-go-go-related gene (hERG) potassium channel (human, UniProt Q12809) (assay: primary screen, population patch clamp on CHO cells stably expressing hERG; higher = less effect of the substance).
human ether-à-go-go-related gene (hERG) potassium channel, sequence (Q12809 whole entry, looked up): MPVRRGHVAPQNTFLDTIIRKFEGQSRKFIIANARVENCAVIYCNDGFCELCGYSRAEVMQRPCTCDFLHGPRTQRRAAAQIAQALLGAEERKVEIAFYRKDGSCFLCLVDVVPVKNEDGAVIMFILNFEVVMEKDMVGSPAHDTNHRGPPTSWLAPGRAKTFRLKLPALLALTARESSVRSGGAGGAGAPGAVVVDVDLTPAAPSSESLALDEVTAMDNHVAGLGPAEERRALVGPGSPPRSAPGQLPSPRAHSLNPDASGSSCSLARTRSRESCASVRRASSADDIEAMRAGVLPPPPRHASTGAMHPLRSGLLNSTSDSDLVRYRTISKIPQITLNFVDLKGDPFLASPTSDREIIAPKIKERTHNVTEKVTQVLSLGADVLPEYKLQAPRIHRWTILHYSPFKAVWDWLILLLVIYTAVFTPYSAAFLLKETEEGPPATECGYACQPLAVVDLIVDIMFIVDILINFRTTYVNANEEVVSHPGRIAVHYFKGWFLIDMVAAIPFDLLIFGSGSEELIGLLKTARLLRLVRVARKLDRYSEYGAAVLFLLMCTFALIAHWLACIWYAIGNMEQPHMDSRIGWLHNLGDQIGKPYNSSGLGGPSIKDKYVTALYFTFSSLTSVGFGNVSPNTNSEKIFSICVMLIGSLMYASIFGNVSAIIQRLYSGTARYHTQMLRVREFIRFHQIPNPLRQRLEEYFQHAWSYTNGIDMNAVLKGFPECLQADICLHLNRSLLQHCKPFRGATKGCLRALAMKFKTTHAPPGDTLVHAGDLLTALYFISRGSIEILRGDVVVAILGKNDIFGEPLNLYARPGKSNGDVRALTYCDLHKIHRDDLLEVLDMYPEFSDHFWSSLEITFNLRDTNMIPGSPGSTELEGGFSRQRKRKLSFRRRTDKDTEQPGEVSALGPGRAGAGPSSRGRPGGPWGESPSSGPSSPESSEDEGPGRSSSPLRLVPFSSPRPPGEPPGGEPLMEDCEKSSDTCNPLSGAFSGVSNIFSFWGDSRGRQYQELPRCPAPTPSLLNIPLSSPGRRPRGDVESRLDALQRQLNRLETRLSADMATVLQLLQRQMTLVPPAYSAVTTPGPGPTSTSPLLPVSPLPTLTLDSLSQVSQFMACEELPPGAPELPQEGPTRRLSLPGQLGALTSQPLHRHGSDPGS
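Note: peak tail current of the secondary pulse compared with the same well before compound.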

| SMILES | hERG current change (%, negative = inhibition) at 10uM [%] |
| --- | --- |
| CCOC(=O)C1CCN(S(=O)(=O)c2ccc(NC(=O)OC)cc2)CC1 | -56.5 |
| Cc1ccc(OCC(=O)NCCO)c(Br)c1 | 14.3 |
| O=C(O)CN=C1CC(c2ccccc2)CC(=O)/C1=C(/O)CCCN1C(=O)c2ccccc2C1=O (centres unmarked) | 1.09 |
| Clc1ccc(C(c2ccc(Cl)cc2)n2cc[n+](CC(OCc3ccc(Cl)cc3Cl)c3ccc(Cl)cc3Cl)c2)cc1.[Cl-] (centres unmarked) | -62.8 |
| O=C(Nc1c(C(=O)N2CCN(c3ccccn3)CC2)oc2ccccc12)c1cccc([N+](=O)[O-])c1 | -48.8 |
| CN(C1CCCCC1)S(=O)(=O)c1ccc2c(c1)c(=O)c(C(=O)NCCCN1CCCC1)cn2C | -25.6 |
| Cc1occc1C(=O)NNC(=S)NCc1ccccc1 | 6.47 |
| COc1ccc(C(=O)Nc2nnc(S(=O)(=O)N(C)Cc3ccccc3)s2)cc1 | 7.21 |
| CCN(CC)CC(O)CN(c1ccccc1)S(=O)(=O)c1ccc2ccccc2c1.Cl (centres unmarked) | -80.2 |
| C=CCn1c(SCC(=O)Nc2c(C)n(C)n(-c3ccccc3)c2=O)nc2sc(C)c(-c3ccccc3)c2c1=O | -54 |
| CC1C(=O)CCN(C(C)C)C1C.Cl (centres unmarked) | 8.54 |
| COc1cccc(-c2nnc(SCC(N)=O)n2-c2ccc(Cl)cc2)c1 | -9.7 |
| CCS(=O)(=O)Nc1ccc(C2=NN(C(=O)c3ccco3)C(c3ccco3)C2)cc1 (centres unmarked) | -7.66 |
| COc1ccccc1CN1CCN(C(CC(C)C)c2nnnn2Cc2cccs2)CC1.Cl (centres unmarked) | -57.9 |
| Cc1cccc(Nc2nc(N)nc(CN3CCC(C(N)=O)CC3)n2)c1C | 17.5 |
| COC(=O)c1ccc(NC(=O)COc2cccc(-n3cnnn3)c2)cc1 | 6.77 |
| O=C(Nc1c2c(nn1-c1ccc(Cl)cc1)CS(=O)(=O)C2)C1CC1 | -26.8 |
| COc1ccc(-n2nc(C(=O)NCC(=O)N3CCN(c4cccc(Cl)c4)CC3)c3ccccc3c2=O)c(OC)c1 | -2.74 |
| C/C=C(\C)CN1CCN(c2cccc(C)c2C)CC1 | -3.49 |
| O=S(=O)(c1ccc(Br)s1)N1CCN(c2ccnc3cc(Cl)ccc23)CC1 | -14.8 |
| O=c1c(C(c2nnnn2C2CCCCC2)N2CCCCC2)coc2ccc(Cl)cc12 (centres unmarked) | 0.931 |
| CN(c1ccccc1)S(=O)(=O)c1cc(C(=O)OCC(=O)N2CCN(C(=O)c3ccco3)CC2)ccc1Cl | -68.3 |
| COc1ccc(/C=C(/NC(=O)c2ccccc2)c2nc3ccccc3[nH]2)cc1OC | -12.5 |

| SMILES | hERG current change (%, negative = inhibition) at 10uM [%] |
| --- | --- |
| COCCn1nnnc1C(c1ccc(OC)cc1OC)N1CCN(c2ccccc2)CC1 (centres unmarked) | -70.8 |
| O=C(CSc1nnc(SCc2ccccc2)s1)N/N=C/C=C\c1ccco1 | 9.17 |
| CN(C)C1=NC[C@H](Cc2ccccc2)N1CCCC1CCCC1 | -71.2 |
| CS(=O)(=O)N1CCCC(C(=O)NCc2ccc(F)cc2Cl)C1 (centres unmarked) | 2.22 |
| O=C(Nc1ccccc1N1CCCC1)c1ccc(Cl)cc1Cl | 8.88 |
| O=S(=O)(NCc1cccnc1)c1cccc2cccnc12 | 6.44 |
| O=[N+]([O-])c1ccc(N/N=C/c2cccc(O)c2O)c(S(=O)(=O)N2CCOCC2)c1 | -5.8 |
| COC(=O)c1cc(C(=O)OC)cc(N2C(=O)CC(NNC(=O)c3ccc(C)cc3)C2=O)c1 (centres unmarked) | -11.5 |
| COc1ccccc1N1CCN(C(=O)C2CCCN(S(=O)(=O)c3ccc(C)cc3)C2)CC1 (centres unmarked) | -38.3 |
| CCN(CC)CCOC(=O)c1ccc(NC(=O)CCNC(=O)Cn2ccc3ccccc3c2=O)cc1 | 11.8 |
| O=C(NCCCn1ccnc1)c1noc2c1CCCC2 | -41.8 |
| COCC1CCN(Cc2cn[nH]c2-c2cc(OC)c(OC)c(OC)c2)CC1 | -38.1 |
| ClCc1ncc(-c2ccc(Cl)cc2)o1 | 33.5 |
| Cc1ccc(C2(c3ccccc3)NC(=O)N(CC(=O)NC3(C#N)CCCC3)C2=O)cc1C (centres unmarked) | -63.4 |
| Cc1ccc2nc(SCC(=O)N3CCN(c4ccccc4)CC3)[nH]c2c1 | 1.42 |
| Cc1ccc(NC(=O)/C=C/C(=O)O)c([N+](=O)[O-])c1 | -67 |
| COc1cc(OC)cc(-c2nnc(SCC(=O)N3c4ccccc4Sc4ccccc43)o2)c1 | 15.3 |
| O=C(Nc1ccc(Cl)cc1)C1CCCN(C2=NS(=O)(=O)c3ccccc32)C1 (centres unmarked) | -60 |
| CCC(=O)c1ccc(N2CCN(C(=O)c3ccc(Br)cc3)CC2)c(F)c1 | -16 |
| O=C1c2oc3ccccc3c(=O)c2C(c2ccccn2)N1Cc1ccccc1 (centres unmarked) | 5.53 |
| COc1cc(OC)cc(C(=O)NC(C(=O)Nc2ccc3c(c2)OCCO3)C(C)C)c1 (centres unmarked) | -11 |
| Cc1ccc(-c2csc(NC(=O)c3c(C)noc3C)n2)cc1 | -31.7 |
| O=C(NCc1ccc(Cl)cc1)c1ccc(NC(=O)C2CCCO2)cc1 (centres unmarked) | 13.2 |

| SMILES | hERG current change (%, negative = inhibition) at 10uM [%] |
| --- | --- |
| O=C(Cc1ccc([N+](=O)[O-])cc1)c1ccc(O)cc1O | -40.4 |
| O=C(CSc1nnc(CNC(=O)c2ccco2)o1)Nc1ccccc1 | 17.2 |
| O=C(CCN1C(=O)/C(=C/c2ccc(F)cc2)SC1=S)Nc1cc([N+](=O)[O-])ccc1O | 15 |
| Cc1ccc(-c2nc3ccc([N+](=O)[O-])cc3[nH]2)cc1 | -3.49 |
| COc1ccc(/C=C2\SC(=O)N(CC(=O)NCCCn3ccnc3)C2=O)cc1 | -44.5 |
| C/C(=C\c1ccccc1)C(=O)NCCCn1ccnc1 | -10.1 |
| COc1ccc(C)cc1NC(=O)NNC(=O)c1cc2ccccc2cc1O | 12.1 |
| Cc1cccn2c(=O)c(/C=C(\C#N)S(=O)(=O)c3ccccc3)c(N3CCN(Cc4ccccc4)CC3)nc12 | -4.68 |
| Cc1ccc(NC(=S)N2CCN(C(=O)C3CCCO3)CC2)cc1 (centres unmarked) | 17.8 |
| CCOc1cc2c(cc1OCC)-n1cccc1C(c1ccc(OC)c(OC)c1)NC2.Cl (centres unmarked) | -30.2 |
| O=C(CSc1nnc(-c2ccncc2)n1-c1ccc(Cl)cc1)NCc1cccs1 | -15.3 |
| CC(C)(C)c1csc(NC(=O)c2ccccc2O)n1 | -0.0514 |
| CN1C[C@@H]2C[C@@H](C3=Cc4cc(Cl)ccc4OC3)N3CCC[C@@]23C1=O | -32.7 |
| COc1ccc(C2c3[nH]c4ccccc4c3CCN2Cc2cccn2-c2ncccn2)cc1C (centres unmarked) | -52 |
| O=C(CN1CCN(S(=O)(=O)c2ccc(F)cc2)CC1)Nc1ccc(Cl)cn1 | -62.7 |
| Cc1ccc(-n2nc(C)c3c(C)c(CCC(=O)NCCCOC(C)C)c(C)nc32)cc1 | -53.1 |
| O=C(OCCC1Oc2cccnc2NC1=O)c1ccc(F)cc1 (centres unmarked) | 12.6 |
| CCOC(=O)c1cc2c(=O)n3cccc(C)c3nc2n(CCOC)c1=NC(C)=O | -16.3 |
| CCc1cccc(OCC(O)Cn2c(N3CCCCC3)nc3c2c(=O)[nH]c(=O)n3C)c1 (centres unmarked) | 13.7 |
| O=C(CSc1nnc(-c2ccc(F)cc2)o1)Nc1ccc(S(=O)(=O)N2CCCC2)cc1 | -2.73 |
| Cc1ccc(Cn2c(CN3CCN(C(=O)c4ccco4)CC3)nc3c2c(=O)n(C)c(=O)n3C)cc1 | -54.2 |
| COc1ccccc1CN(Cc1cccnc1)S(=O)(=O)c1ccc(-n2cnnn2)c(OC)c1 | -63 |
| COc1ccc2nc(Sc3c([N+](=O)[O-])nc(C)n3Cc3ccccc3)[nH]c2c1 | -12.7 |

| SMILES | hERG current change (%, negative = inhibition) at 10uM [%] |
| --- | --- |
| CCn1c(SCC(=O)Nc2ccc(C(=O)OC)cc2)nnc1-c1cccs1 | -10.7 |
| CN1CCN(c2ccc(C(=O)c3ccc(Br)cc3)cc2[N+](=O)[O-])CC1 | -72.1 |
| O=C(CSc1nnc(CNC(=O)c2cccc(C(F)(F)F)c2)o1)NC1CCCC1 | 5.51 |
| CCCCCCCCCCCC(=O)N/N=C/c1ccco1 | -11.2 |
| COc1ccc(-c2nc(Cn3c(SCc4ccc(C)cc4)nc4ccncc43)c(C)o2)cc1OC | -52 |
| COCCNC(=O)c1ccc(CS(=O)(=O)c2c(Cl)cccc2Cl)o1 | 0.994 |
| COc1cc2cc(CN(CCCN3CCOCC3)Cc3nnnn3Cc3ccccc3)c(=O)[nH]c2cc1OC | -20.2 |
| COc1ccc2nc(NC(=O)c3cc(S(=O)(=O)N4CCOCC4)ccc3C)sc2c1 | 1.72 |
| COc1ccc(N2CCN(C(c3cccs3)C(C)NS(C)(=O)=O)CC2)cc1 (centres unmarked) | 7.84 |
| CSc1ccc(COC(=O)CCS(=O)(=O)c2ccc(C)cc2)cc1 | -9.83 |
| Cc1ccc(S(=O)(=O)NCCSc2ccccc2)cc1[N+](=O)[O-] | -0.246 |
| O=S(=O)(NCC(c1ccccc1)N1CCC(O)CC1)c1ccc(Cl)cc1 (centres unmarked) | -19.6 |
| COc1ccc(/C(O)=C2/C(=O)C(=O)N(CCCN3CCOCC3)C2c2ccc(C(C)C)cc2)cc1 (centres unmarked) | 24.6 |
| COc1cc(NC(=O)c2ccc(COCC(F)(F)F)cc2)cc(OC)c1OC | 1.25 |
| O=C(CCl)Nc1cccc(S(=O)(=O)NC2=NCCC2)c1 | -0.632 |
| O=C(c1ccc(Cl)c(S(=O)(=O)N2CCCC2)c1)N1CCN(c2ncccn2)CC1 | -4.2 |
| COc1cc(C2=NOC(C(=O)Nc3ccc(C)cc3)C2)cc(OC)c1OC (centres unmarked) | -4.96 |
| C=C(C)CSc1nnc2n(C)c(=O)c3c4c(sc3n12)CCC4 | -21.6 |
| CCOc1ccccc1-n1c(SCC(=O)Nc2nccs2)nnc1-c1ccoc1C | -5.08 |
| Cc1c(C(=O)NC(C)c2ccncc2)oc2ccccc12 (centres unmarked) | -29.7 |
